Test results: PubChem BioAssay (Tox21)
Inconclusive results are not listed. A call without a number means that no potency is given here. Unmarked numbers belong to inactive results. Active and inactive are the calls of the source. Unless noted, the call rests on the fitted dose curve; in most records, active means well fitted curve in the direction sought with a large enough effect in the repeat runs; inconclusive means weak or mixed curves; inactive means no such curve, though single readings can be large; an effect the other way counts as inactive or inconclusive. Positions of bridges follow the written chain, without caps; N, C: chain ends. Non-standard residues stand in square brackets, D forms with d. Residues, ends and D or L forms follow the SMILES beside them. *: point of attachment. X2 = CC[C@H](C)CCCCC(=O)*; Dab = NCC[C@H](N)C(=O)O

What was measured:
[1] = qHTS assay to identify aromatase inhibitors - cell viability counter screen (AID 743084);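 further: cells stimulated with testosterone during compound exposure; nearly all actives have a fitted effect of over 55% in size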; further: potency means the concentration at half of the fitted maximal effect
[2] = target: Aryl hydrocarbon receptor (Homo sapiens) (UniProt P35869); assay: qHTS assay to identify small molecule that activate the aryl hydrocarbon receptor (AhR) signaling pathway (AID 743085);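 further: HG2L7.5c1 human HepG2 liver cells with stably integrated DRE-driven firefly reporter; series mostly up to about 70 µM; nearly all actives have a fitted effect of over 15% in size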
Method in brief: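 HepG2 cells stably carrying a 20-DRE firefly luciferase reporter (HG2L7.5c1) treated with compound for 24 hr at 37C. Luciferase read by ONE-Glo luminescence, with CellTiter-Fluor viability read first.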

[3] = qHTS assay to identify small molecule that activate the aryl hydrocarbon receptor (AhR) signaling pathway - cell viability counter screen (AID 743086);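 further: HepG2 liver cells carrying the AhR DRE luciferase reporter; series mostly up to about 70 µM; nearly all actives have a fitted effect of over 45% in size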
Method in brief: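 Cytotoxicity counter screen: CellTiter-Fluor signal (30 min, 37 C) in 4000 HepG2 cells/well carrying the DRE-luciferase reporter, following 24 h compound exposure at 37 C.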

[4] = target: Peroxisome proliferator-activated receptor gamma (Homo sapiens) (UniProt P37231); assay: qHTS assay to identify small molecule agonists of the peroxisome proliferator-activated receptor gamma (PPARg) signaling pathway (AID 743094; active means well fitted activation curve with a large enough effect in the signal ratio in the repeat runs, not every such curve was filed as active; the % refers to the signal ratio)
Method in brief: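 Fluorescence-based beta-lactamase readout in HEK293H PPARg UAS-bla cells after 17 h compound exposure (37C) and 1 h B/G FRET substrate incubation at room temperature.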

[5] = qHTS assay to identify small molecule phospholipidosis (PLD) inducers (AID 1259344; active means well fitted curve in the direction sought with a large enough effect; an effect the other way counts as inactive or inconclusive)
Method in brief: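 Phospholipid accumulation was scored by imaging: fixed, Hoechst-counterstained HepG2 cells stained with LipidTOX Red after 24 h compound exposure at 37 C. Read-outs were pit count and pit intensity per well or per cell, with amiodarone and DMSO controls.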

[6] = target: Nuclear receptor subfamily 1 group I member 2 (Rattus norvegicus) (UniProt Q9R1A7); assay: Rat pregnane X receptor (rPXR) activation by small molecules, qHTS assay (AID 1346983); details: rPXR luciferase reporter cells, One-Glo luminescence, 24 h; max activation: active compounds read high; further: nearly all actives have a fitted effect of over 20% in size; further: potency means the concentration at half of the fitted maximal effect
Method in brief: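 Luminescent readout (One-Glo luciferase, 30 min room temperature) followed 24 hr compound treatment at 37 C of rPXR cells plated 2,000 per well and preincubated 5hr; qHTS format with compounds delivered in DMSO.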

[7] = target: Nuclear receptor subfamily 1 group I member 2 (Homo sapiens) (UniProt O75469); assay: CYP3A4 induction through human pregnane X receptor (PXR) by small molecules, qHTS assay (AID 1346984); further: nearly all actives have a fitted effect of over 40% in size
Method in brief: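 After 24 h at 37C with compound, DPX-2 cells (HepG2, co-transfected PXR response element and CYP3A4 promoter-luciferase) got 3uM final P450-Glo Luciferin-IPA for 3 h; One-Glo luminescence followed.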

[8] = target: Nuclear receptor subfamily 1 group I member 2 (Homo sapiens) (UniProt O75469); assay: Human pregnane X receptor (PXR) activation by small molecules, qHTS assay (AID 1346985); further: nearly all actives have a fitted effect of over 40% in size; further: potency means the concentration at half of the fitted maximal effect
Method in brief: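 DPX-2 cells (HepG2 co-transfected with a PXR response element and a CYP3A4-promoter luciferase construct) were seeded at 2,000 per well, rested 5 hr at 37C, then exposed to DMSO-dissolved compounds for 24 hr. Activation was read as luciferase luminescence.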

Aryl hydrocarbon receptor (Homo sapiens), sequence (P35869 whole entry, looked up): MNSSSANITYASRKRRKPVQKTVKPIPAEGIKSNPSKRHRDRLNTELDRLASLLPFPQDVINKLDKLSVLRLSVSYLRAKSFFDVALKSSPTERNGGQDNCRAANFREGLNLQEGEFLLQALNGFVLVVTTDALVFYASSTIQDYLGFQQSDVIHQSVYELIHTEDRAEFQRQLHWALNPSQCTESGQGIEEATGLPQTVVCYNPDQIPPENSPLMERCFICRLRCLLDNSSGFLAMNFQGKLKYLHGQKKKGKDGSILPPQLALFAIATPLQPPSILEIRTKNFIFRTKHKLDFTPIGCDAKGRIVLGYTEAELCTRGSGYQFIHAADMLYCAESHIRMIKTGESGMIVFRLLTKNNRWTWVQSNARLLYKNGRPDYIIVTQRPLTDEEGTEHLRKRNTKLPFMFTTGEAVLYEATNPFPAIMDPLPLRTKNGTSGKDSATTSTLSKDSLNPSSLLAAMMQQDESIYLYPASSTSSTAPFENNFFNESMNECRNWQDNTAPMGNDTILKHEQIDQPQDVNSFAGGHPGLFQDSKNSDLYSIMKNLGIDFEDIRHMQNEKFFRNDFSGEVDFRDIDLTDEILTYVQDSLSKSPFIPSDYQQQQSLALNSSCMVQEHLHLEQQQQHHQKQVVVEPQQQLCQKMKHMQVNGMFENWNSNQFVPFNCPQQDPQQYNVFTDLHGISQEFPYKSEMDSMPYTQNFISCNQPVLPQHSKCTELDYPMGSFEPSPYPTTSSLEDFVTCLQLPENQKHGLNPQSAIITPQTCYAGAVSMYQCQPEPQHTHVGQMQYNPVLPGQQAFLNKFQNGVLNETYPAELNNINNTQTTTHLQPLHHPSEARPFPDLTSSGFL
Nuclear receptor subfamily 1 group I member 2 (Rattus norvegicus), sequence (Q9R1A7 whole entry, looked up): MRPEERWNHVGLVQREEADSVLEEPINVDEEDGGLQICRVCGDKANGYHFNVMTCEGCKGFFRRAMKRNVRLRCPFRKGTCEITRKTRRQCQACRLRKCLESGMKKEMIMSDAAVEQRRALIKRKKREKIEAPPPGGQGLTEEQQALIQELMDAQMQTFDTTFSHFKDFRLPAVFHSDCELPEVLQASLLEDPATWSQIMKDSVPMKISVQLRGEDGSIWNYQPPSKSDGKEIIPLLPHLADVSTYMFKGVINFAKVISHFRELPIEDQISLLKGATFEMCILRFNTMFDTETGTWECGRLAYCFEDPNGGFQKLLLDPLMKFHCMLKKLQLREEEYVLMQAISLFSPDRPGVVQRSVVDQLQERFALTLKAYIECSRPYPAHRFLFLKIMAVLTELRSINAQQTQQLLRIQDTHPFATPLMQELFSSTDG
Peroxisome proliferator-activated receptor gamma (Homo sapiens), sequence (P37231 whole entry, looked up): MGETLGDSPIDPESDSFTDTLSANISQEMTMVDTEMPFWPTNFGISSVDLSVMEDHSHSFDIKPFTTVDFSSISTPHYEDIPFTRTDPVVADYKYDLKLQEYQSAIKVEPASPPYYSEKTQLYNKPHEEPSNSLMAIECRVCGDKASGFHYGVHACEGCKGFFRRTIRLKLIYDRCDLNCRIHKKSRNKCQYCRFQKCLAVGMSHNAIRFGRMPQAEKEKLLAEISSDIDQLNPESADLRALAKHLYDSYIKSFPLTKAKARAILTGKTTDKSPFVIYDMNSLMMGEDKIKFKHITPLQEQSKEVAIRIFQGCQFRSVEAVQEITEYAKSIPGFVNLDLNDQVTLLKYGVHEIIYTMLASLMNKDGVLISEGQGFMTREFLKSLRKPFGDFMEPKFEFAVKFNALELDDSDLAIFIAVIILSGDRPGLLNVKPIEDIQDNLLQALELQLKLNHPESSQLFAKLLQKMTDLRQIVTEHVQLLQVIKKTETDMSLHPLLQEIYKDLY

SMILES | Potency [1] | Potency [2] | Potency [3] | Potency [4] | Potency [5] | max activation [6] [%] | Potency [7] | Potency [8] | Potency [6]
CCCCCCCCCCCCCCCC(=O)OC[C@@H](O)[C@H]1OC[C@H](O)[C@H]1O | inactive | inactive | inactive | inactive | inactive | 2.9 | inactive | inactive | –
CC(=O)OCC(=O)[C@@]12OC3(CCCC3)O[C@@H]1C[C@H]1[C@@H]3CCC4=CC(=O)C=C[C@]4(C)[C@@]3(F)[C@@H](O)C[C@@]12C | inactive | inactive | inactive | inactive | inactive | – | inactive | 14.1 µM (active) | 25.1 µM (active)
CCOC(=O)[C@@H](N)CS | inactive | inactive | inactive | inactive | inactive | -2.02 | inactive | inactive | –
CCCCC/C=C\CCC(=O)N[C@H]1[C@H](Oc2c3cc4cc2Oc2ccc(cc2Cl)[C@@H](O[C@@H]2O[C@H](CO)[C@@H](O)[C@H](O)[C@H]2NC(C)=O)[C@@H]2NC(=O)[C@H](NC(=O)[C@@H]4NC(=O)[C@H]4NC(=O)[C@@H](Cc5ccc(c(Cl)c5)O3)NC(=O)[C@H](N)c3ccc(O)c(c3)Oc3cc(O)cc4c3)c3ccc(O)c(c3)-c3c(O[C@H]4O[C@H](CO)[C@@H](O)[C@H](O)[C@@H]4O)cc(O)cc3[C@@H](C(=O)O)NC2=O)O[C@H](CO)[C@@H](O)[C@@H]1O | inactive | inactive | inactive | inactive | inactive | 0.769 | inactive | inactive | –
O=C(O)[C@H]1/C(=C/CO)O[C@@H]2CC(=O)N21 | inactive | inactive | inactive | inactive | inactive | -2.31 | inactive | inactive | –
Nc1nc2c(c(=O)[nH]1)N(C=O)C(CNc1ccc(C(=O)N[C@@H](CCC(=O)O)C(=O)O)cc1)CN2 (stereo partly drawn) | inactive | inactive | inactive | inactive | inactive | 3.43 | inactive | inactive | –
CC[C@H]1NC(=O)[C@@H](NC(=O)c2ncccc2O)[C@@H](C)OC(=O)[C@H](c2ccccc2)NC(=O)[C@@H]2CC(=O)CCN2C(=O)[C@H](Cc2ccccc2)N(C)C(=O)[C@@H]2CCCN2C1=O | inactive | inactive | inactive | inactive | inactive | 9.01 | inactive | inactive | –
FCOC(C(F)(F)F)C(F)(F)F | inactive | inactive | inactive | inactive | inactive | -0.275 | inactive | inactive | –
CCN(CC)CCOC(=O)c1cccnc1 | inactive | inactive | inactive | inactive | inactive | -7.53 | inactive | inactive | –
CC[C@H](C)[C@@H]1NC(=O)[C@H](Cc2ccc(O)cc2)NC(=O)[C@@H](N)CSSC[C@@H](C(=O)N2CCC[C@H]2C(=O)N[C@@H](CC(C)C)C(=O)NCC(N)=O)NC(=O)[C@H](CC(N)=O)NC(=O)[C@H](CCC(N)=O)NC1=O | inactive | inactive | inactive | inactive | inactive | 0.0402 | inactive | inactive | –
CCC(C)[C@@H](N)C(=O)O (stereo partly drawn) | inactive | inactive | inactive | inactive | inactive | -2.74 | inactive | inactive | –
CCCCCCCCCCCCCCCCCC[N+](C)(C)CCC[Si](OC)(OC)OC | inactive | inactive | inactive | inactive | inactive | 6.33 | inactive | inactive | –
CC1(C)S[C@@H]2[C@H](NC(=O)[C@H](NC(=O)N3CCN(S(C)(=O)=O)C3=O)c3ccccc3)C(=O)N2[C@H]1C(=O)O | inactive | inactive | inactive | inactive | inactive | -9.82 | inactive | inactive | –
C[C@@](Cc1ccc(O)c(O)c1)(NN)C(=O)O | inactive | inactive | inactive | inactive | inactive | -6.63 | inactive | inactive | –
CC(=O)N(CC(C)C(=O)O)c1c(I)cc(I)c(N)c1I (stereo not drawn) | inactive | inactive | inactive | inactive | inactive | -1.91 | inactive | inactive | –
CO/N=C(\C(=O)N[C@@H]1C(=O)N2C(C(=O)O)=CCS[C@H]12)c1csc(N)n1 | inactive | inactive | inactive | inactive | inactive | -4.38 | inactive | inactive | –
CC1C(=O)CC2C3(C)CCC2(C(C)C(=O)O)C(=O)C13 (stereo not drawn) | inactive | inactive | inactive | inactive | inactive | 0.0537 | inactive | inactive | –

SMILES | Potency [1] | Potency [2] | Potency [3] | Potency [4] | Potency [5] | max activation [6] [%] | Potency [7] | Potency [8] | Potency [6]
O=C1NCCN1c1ncc([N+](=O)[O-])s1 | inactive | inactive | inactive | inactive | inactive | -1.52 | inactive | inactive | –
CCCCC(=O)O[C@H]1CC[C@H]2[C@@H]3CCc4cc(O)ccc4[C@H]3CC[C@]12C | inactive | inactive | inactive | inactive | inactive | -1.73 | inactive | inactive | –
CN1CCC(OC(=O)C(Oc2ccc(Cl)cc2)Oc2ccc(Cl)cc2)CC1 | inactive | inactive | inactive | inactive | inactive | -4.17 | inactive | inactive | –
O=S(=O)(O)CCCS(=O)(=O)O | inactive | inactive | inactive | inactive | inactive | -2.5 | inactive | inactive | –
O=C1CCC(=O)N1CO | inactive | inactive | inactive | inactive | inactive | -2.21 | inactive | inactive | –
Cc1ccc(S(=O)(=O)NC(=O)N[C@@H](C)Cc2ccccc2)cc1 | inactive | inactive | inactive | inactive | inactive | 4.79 | inactive | inactive | –
COC(=O)CCC[N+](C)(C)C | inactive | inactive | inactive | inactive | inactive | -0.156 | inactive | inactive | –
COC(=O)[C@@H](N)CS | inactive | inactive | inactive | inactive | inactive | 0.531 | inactive | inactive | –
O=P(O)(O)OC[C@H](O)CO | inactive | inactive | inactive | inactive | inactive | -3.61 | inactive | inactive | –
CC(O)[C@@H]1NC(=O)[C@H](Cc2ccccc2)NC(=O)[C@H](C(C)O)NC(=O)[C@H](CCCCN)NC(=O)[C@H](Cc2c[nH]c3ccccc23)NC(=O)[C@H](Cc2ccccc2)NC(=O)[C@H](Cc2ccccc2)NC(=O)[C@H](CC(N)=O)NC(=O)[C@H](CCCCN)NC(=O)[C@@H](NC(=O)CNC(=O)[C@H](C)N)CSSC[C@@H](C(=O)O)NC(=O)[C@H](CO)NC1=O (stereo partly drawn) | inactive | inactive | inactive | inactive | inactive | -3.53 | inactive | inactive | –
CC[C@H](C)CCCCC(=O)N[C@@H](CCN)C(=O)N[C@H](C(=O)N[C@@H](CCN)C(=O)N[C@H]1CCNC(=O)[C@@H]([C@H](C)O)NC(=O)[C@H](CCN)NC(=O)[C@H](CCN)NC(=O)[C@H](CC(C)C)NC(=O)[C@@H](CC(C)C)NC(=O)[C@H](CCN)NC1=O)[C@@H](C)O (X2-[Dab]T[Dab][Dab][Dab][dL]L[Dab][Dab][dT]; lactam 4-C) | inactive | inactive | inactive | inactive | inactive | -4.02 | inactive | inactive | –
Cc1cccc(C)c1NC(=O)NC1=CCCN1C | inactive | inactive | inactive | inactive | inactive | -2.14 | inactive | inactive | –
CCCCC(O)c1ccccc1 (stereo not drawn) | inactive | inactive | inactive | inactive | inactive | -0.82 | inactive | inactive | –
COc1ccc(C[C@H](C)NC[C@@H](O)c2ccc(O)c(NC=O)c2)cc1 | inactive | inactive | – | inactive | inactive | -1.02 | inactive | inactive | –
O=C(OC[C@H]1O[C@](O)(COC(=O)c2cccnc2)[C@@H](OC(=O)c2cccnc2)[C@@H]1OC(=O)c1cccnc1)c1cccnc1 | inactive | inactive | – | inactive | inactive | 1.1 | inactive | inactive | –
CC1CS(=O)(=O)CCN1/N=C/c1ccc([N+](=O)[O-])o1 (stereo not drawn) | inactive | inactive | – | inactive | inactive | -7.04 | inactive | inactive | –
C/C1=C2N=C(/C=C3N=C(/C(C)=C4\[N-][C@@](C)([C@@H]5N=C1[C@](C)(CCC(=O)NCC(C)OP(=O)(O)O[C@H]1[C@@H](O)[C@@H](n6cnc7cc(C)c(C)cc76)O[C@@H]1CO)[C@H]5CC(N)=O)[C@@](C)(CC(N)=O)[C@@H]4CCC(N)=O)[C@@](C)(CC(N)=O)[C@@H]\3CCC(N)=O)C(C)(C)[C@@H]/2CCC(N)=O.CC(=O)O.[Co] (stereo partly drawn) | 23.7 µM (active) | inactive | – | inactive | inactive | -15.5 | inactive | inactive | –
